Measured values taken from paper PMC9911399, “Two distinct binding modes provide the RNA-binding protein RbFox with extraordinary sequence specificity”.
Where a chain is given by its changes, count along the chain named. The full ranking holds about 16,000 sequences; the median of “ka relative to ugcaugu” is about 0.0091, and the highest 2% start at about 0.032. The list comes from a sample in which the highest values are over-represented; it also holds similar and randomly drawn sequences.

T1: RBFOX1 RRM (Homo sapiens, UniProt Q9NWB1 109-208)
T1 sequence: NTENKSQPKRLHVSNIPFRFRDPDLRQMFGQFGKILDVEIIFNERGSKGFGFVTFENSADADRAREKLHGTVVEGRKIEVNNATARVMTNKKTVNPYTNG

B1: ACAACCU (DNA:RNA)
RNA: GGGAGACCGGAAUUCAGAUUGUCCACAACCUUUAAAUCCCGUCGUAGCCACCA
DNA 1: CAATCTGAATTCCGGTCTCCC
DNA 2: TGGTGGCTACGACGGGATT
B2: AGCGAAA (DNA:RNA)
RNA: B1 RNA with C26G, A27C, A28G, C29A, C30A, U31A
DNA 1: CAATCTGAATTCCGGTCTCCC
DNA 2: TGGTGGCTACGACGGGATT
B3: UUUUUGU (DNA:RNA)
RNA: B1 RNA with A25U, C26U, A27U, A28U, C29U, C30G
DNA 1: CAATCTGAATTCCGGTCTCCC
DNA 2: TGGTGGCTACGACGGGATT
B4: UCGUCCC (DNA:RNA)
RNA: B1 RNA with A25U, A27G, A28U, U31C
DNA 1: CAATCTGAATTCCGGTCTCCC
DNA 2: TGGTGGCTACGACGGGATT
B5: ACAGACA (DNA:RNA)
RNA: B1 RNA with A28G, C29A, U31A
DNA 1: CAATCTGAATTCCGGTCTCCC
DNA 2: TGGTGGCTACGACGGGATT
B6: UCACUAC (DNA:RNA)
RNA: B1 RNA with A25U, A28C, C29U, C30A, U31C
DNA 1: CAATCTGAATTCCGGTCTCCC
DNA 2: TGGTGGCTACGACGGGATT
B7: GGCAAAG (DNA:RNA)
RNA: B1 RNA with A25G, C26G, A27C, C29A, C30A, U31G
DNA 1: CAATCTGAATTCCGGTCTCCC
DNA 2: TGGTGGCTACGACGGGATT
B8: UGGAUCG (DNA:RNA)
RNA: B1 RNA with A25U, C26G, A27G, C29U, U31G
DNA 1: CAATCTGAATTCCGGTCTCCC
DNA 2: TGGTGGCTACGACGGGATT
B9: UGGAGUG (DNA:RNA)
RNA: B1 RNA with A25U, C26G, A27G, C29G, C30U, U31G
DNA 1: CAATCTGAATTCCGGTCTCCC
DNA 2: TGGTGGCTACGACGGGATT
B10: UGGAGAG (DNA:RNA)
RNA: B1 RNA with A25U, C26G, A27G, C29G, C30A, U31G
DNA 1: CAATCTGAATTCCGGTCTCCC
DNA 2: TGGTGGCTACGACGGGATT
B11: UGUCGUG (DNA:RNA)
RNA: GGGAGACCGGAAUUCAGAUUGUCCUGUCGUGUUAAAUCCCGUCGUAGCCACCA
DNA 1: CAATCTGAATTCCGGTCTCCC
DNA 2: TGGTGGCTACGACGGGATT
B12: UGGAUCU (DNA:RNA)
RNA: B1 RNA with A25U, C26G, A27G, C29U
DNA 1: CAATCTGAATTCCGGTCTCCC
DNA 2: TGGTGGCTACGACGGGATT
B13: UGUCGUC (DNA:RNA)
RNA: B11 RNA with G31C
DNA 1: CAATCTGAATTCCGGTCTCCC
DNA 2: TGGTGGCTACGACGGGATT
B14: UGGAAUG (DNA:RNA)
RNA: B11 RNA with U27G, C28A, G29A
DNA 1: CAATCTGAATTCCGGTCTCCC
DNA 2: TGGTGGCTACGACGGGATT
B15: UGUUGUC (DNA:RNA)
RNA: B11 RNA with C28U, G31C
DNA 1: CAATCTGAATTCCGGTCTCCC
DNA 2: TGGTGGCTACGACGGGATT
B16: UGUCUUG (DNA:RNA)
RNA: B11 RNA with G29U
DNA 1: CAATCTGAATTCCGGTCTCCC
DNA 2: TGGTGGCTACGACGGGATT
B17: UGGAGAU (DNA:RNA)
RNA: B11 RNA with U27G, C28A, U30A, G31U
DNA 1: CAATCTGAATTCCGGTCTCCC
DNA 2: TGGTGGCTACGACGGGATT
B18: UGGAGAA (DNA:RNA)
RNA: B11 RNA with U27G, C28A, U30A, G31A
DNA 1: CAATCTGAATTCCGGTCTCCC
DNA 2: TGGTGGCTACGACGGGATT
B19: UGGAUCC (DNA:RNA)
RNA: B1 RNA with A25U, C26G, A27G, C29U, U31C
DNA 1: CAATCTGAATTCCGGTCTCCC
DNA 2: TGGTGGCTACGACGGGATT
B20: CAGAAAA (DNA:RNA)
RNA: B1 RNA with A25C, C26A, A27G, C29A, C30A, U31A
DNA 1: CAATCTGAATTCCGGTCTCCC
DNA 2: TGGTGGCTACGACGGGATT
B21: UGGGUAG (DNA:RNA)
RNA: B11 RNA with U27G, C28G, G29U, U30A
DNA 1: CAATCTGAATTCCGGTCTCCC
DNA 2: TGGTGGCTACGACGGGATT
B22: CCCAAGA (DNA:RNA)
RNA: B1 RNA with A25C, A27C, C29A, C30G, U31A
DNA 1: CAATCTGAATTCCGGTCTCCC
DNA 2: TGGTGGCTACGACGGGATT
B23: UCGCCGG (DNA:RNA)
RNA: B11 RNA with G26C, U27G, G29C, U30G
DNA 1: CAATCTGAATTCCGGTCTCCC
DNA 2: TGGTGGCTACGACGGGATT
B24: CUAGUGU (DNA:RNA)
RNA: B1 RNA with A25C, C26U, A28G, C29U, C30G
DNA 1: CAATCTGAATTCCGGTCTCCC
DNA 2: TGGTGGCTACGACGGGATT
B25: UGCUCCU (DNA:RNA)
RNA: B1 RNA with A25U, C26G, A27C, A28U
DNA 1: CAATCTGAATTCCGGTCTCCC
DNA 2: TGGTGGCTACGACGGGATT
B26: GAUCGAC (DNA:RNA)
RNA: B11 RNA with U25G, G26A, U30A, G31C
DNA 1: CAATCTGAATTCCGGTCTCCC
DNA 2: TGGTGGCTACGACGGGATT
B27: GAGAGCC (DNA:RNA)
RNA: B1 RNA with A25G, C26A, A27G, C29G, U31C
DNA 1: CAATCTGAATTCCGGTCTCCC
DNA 2: TGGTGGCTACGACGGGATT
B28: GCCAUGU (DNA:RNA)
RNA: B1 RNA with A25G, A27C, C29U, C30G
DNA 1: CAATCTGAATTCCGGTCTCCC
DNA 2: TGGTGGCTACGACGGGATT
B29: ACGCAUC (DNA:RNA)
RNA: B1 RNA with A27G, A28C, C29A, C30U, U31C
DNA 1: CAATCTGAATTCCGGTCTCCC
DNA 2: TGGTGGCTACGACGGGATT
B30: CGCAUUG (DNA:RNA)
RNA: B11 RNA with U25C, U27C, C28A, G29U
DNA 1: CAATCTGAATTCCGGTCTCCC
DNA 2: TGGTGGCTACGACGGGATT
B31: GCAAUGU (DNA:RNA)
RNA: B1 RNA with A25G, C29U, C30G
DNA 1: CAATCTGAATTCCGGTCTCCC
DNA 2: TGGTGGCTACGACGGGATT
B32: CCCCGCA (DNA:RNA)
RNA: B1 RNA with A25C, A27C, A28C, C29G, U31A
DNA 1: CAATCTGAATTCCGGTCTCCC
DNA 2: TGGTGGCTACGACGGGATT
B33: CCGCAUG (DNA:RNA)
RNA: B11 RNA with U25C, G26C, U27G, G29A
DNA 1: CAATCTGAATTCCGGTCTCCC
DNA 2: TGGTGGCTACGACGGGATT
B34: ACGCAUA (DNA:RNA)
RNA: B1 RNA with A27G, A28C, C29A, C30U, U31A
DNA 1: CAATCTGAATTCCGGTCTCCC
DNA 2: TGGTGGCTACGACGGGATT
B35: CGCAUGU (DNA:RNA)
RNA: B1 RNA with A25C, C26G, A27C, C29U, C30G
DNA 1: CAATCTGAATTCCGGTCTCCC
DNA 2: TGGTGGCTACGACGGGATT
B36: GCAUUGU (DNA:RNA)
RNA: B1 RNA with A25G, A28U, C29U, C30G
DNA 1: CAATCTGAATTCCGGTCTCCC
DNA 2: TGGTGGCTACGACGGGATT
B37: GCAUGUU (DNA:RNA)
RNA: B1 RNA with A25G, A28U, C29G, C30U
DNA 1: CAATCTGAATTCCGGTCTCCC
DNA 2: TGGTGGCTACGACGGGATT
B38: ACGCAUG (DNA:RNA)
RNA: B11 RNA with U25A, G26C, U27G, G29A
DNA 1: CAATCTGAATTCCGGTCTCCC
DNA 2: TGGTGGCTACGACGGGATT
B39: GCAUAGU (DNA:RNA)
RNA: B1 RNA with A25G, A28U, C29A, C30G
DNA 1: CAATCTGAATTCCGGTCTCCC
DNA 2: TGGTGGCTACGACGGGATT

What follows are binders tested against T1, RBFOX1 RRM (assay: EMSA; HiTS-Eq, 1 nM pool, 10 min; buffer printed only for the single-RNA assays: 10 mM Tris pH 7.5, 150 mM NaCl, 3.4 mM EDTA, 0.001% NP-40, 30 C). Settings: tags: His6 N-terminal (pET28a); label: 5' 32P.
Outline: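 Purified RbFox RRM (wild type or mutant) was equilibrated for 10 min in 50 µL with 1 nM of a 5′-radiolabelled pool of RNA with 7 randomized nucleotides, its flanks annealed to DNA oligonucleotides, across increasing protein concentrations. Free RNA was separated by 8% native PAGE, excised, reverse-transcribed, PCR-barcoded and sequenced on an Illumina HiSeq 2500. Relative association constants came from read-count changes of each variant against the control reaction, normalised to the cognate motif.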
With B1 the binding signal was 0.000511 KA relative to UGCAUGU. B2 was tested, and the binding signal was 0.0048 KA relative to UGCAUGU. For B3, the binding signal was 0.0281 KA relative to UGCAUGU. In the case of B4, the binding signal is reported as 0.00735 KA relative to UGCAUGU. In the case of B5, the binding signal is reported as 0.00018 KA relative to UGCAUGU. For B6, the binding signal was 0.000713 KA relative to UGCAUGU. With B7 the binding signal was 0.00447 KA relative to UGCAUGU. With B8 the binding signal was 0.0333 KA relative to UGCAUGU. With B9 the binding signal was 0.0323 KA relative to UGCAUGU. B10 was tested, and the binding signal was 0.0249 KA relative to UGCAUGU. With B11 the binding signal was 0.0277 KA relative to UGCAUGU. With B12 the binding signal was 0.0236 KA relative to UGCAUGU. B13 was tested, and the binding signal was 0.0214 KA relative to UGCAUGU. In the case of B14, the binding signal is reported as 0.0953 KA relative to UGCAUGU. For B15, the binding signal was 0.0242 KA relative to UGCAUGU. With B16 the binding signal was 0.0447 KA relative to UGCAUGU. For B17, the binding signal was 0.0283 KA relative to UGCAUGU. For B18, the binding signal was 0.0194 KA relative to UGCAUGU. With B19 the binding signal was 0.0229 KA relative to UGCAUGU. With B20 the binding signal was 0.000855 KA relative to UGCAUGU. With B21 the binding signal was 0.0258 KA relative to UGCAUGU. With B22 the binding signal was 0.00241 KA relative to UGCAUGU. B23 was tested, and the binding signal was 0.0169 KA relative to UGCAUGU. B24 was tested, and the binding signal was 0.0159 KA relative to UGCAUGU. With B25 the binding signal was 0.0145 KA relative to UGCAUGU. In the case of B26, the binding signal is reported as 0.0165 KA relative to UGCAUGU. With B27 the binding signal was 0.0145 KA relative to UGCAUGU. B28 was tested, and the binding signal was 0.0117 KA relative to UGCAUGU. For B29, the binding signal was 0.00881 KA relative to UGCAUGU. With B30 the binding signal was 0.0131 KA relative to UGCAUGU. In the case of B31, the binding signal is reported as 0.01 KA relative to UGCAUGU. With B32 the binding signal was 0.0132 KA relative to UGCAUGU. In the case of B33, the binding signal is reported as 0.806 KA relative to UGCAUGU. With B34 the binding signal was 0.00394 KA relative to UGCAUGU. With B35 the binding signal was 0.735 KA relative to UGCAUGU. For B36, the binding signal was 0.0129 KA relative to UGCAUGU. For B37, the binding signal was 0.635 KA relative to UGCAUGU. In the case of B38, the binding signal is reported as 0.697 KA relative to UGCAUGU. For B39, the binding signal was 0.0104 KA relative to UGCAUGU.
